Bioassay records deposited in PubChem by National Center for Advancing Translational Sciences (NCATS).
The list is not random: actives were taken first. Their share in the collection is about 0.9%.
TexasRed fluor: Texas Red fluorescence interference in TRb-SRC2 counter-screen. TRb/SRC2 Texas Red total fluorescence interference. Potency, µM (titrated, usually from 106 µM), without a hit: at the highest dose fluorescence change, negative = quenching. hit rate 0.29% among 280,000. AID 1479; active means well fitted curve in either direction with a large enough effect; inconclusive means small, poorly fitted or top-dose-only effect
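Human TRb ligand-binding domain at 0.6 uM with 20 nM Texas Red SRC2 peptide in Tris buffer containing 1 uM T3 and 5% DMSO, incubated with compound 5 h at ambient temperature. Total fluorescence (555/632 nm) calculated as parallel + 2 × perpendicular.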
BLM helicase inh: blocks DNA unwinding by human BLM helicase | P54132 | recombinant BLM DNA unwinding, fluorescence dequenching | Potency, µM (titrated, usually from 56.1 µM), for inactives: at the top dose activity change, negative = inhibition, actives largely listed as inhibitors | hit rate 0.2% among 350,000 | AID 2528;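 further: plate controls were vehicle for no effect and no enzyme for full effect; nearly all actives have a fitted effect of over 35% in size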
TRb SRC2 PPI: disrupts binding of human TR beta to SRC2; TRbeta-SRC2 peptide binding, fluorescence polarization; receptor liganded with 1 µM T3; AID 1469; Potency, µM (titrated, usually from 106 µM), for inactives: at the top dose activity change, negative = inhibition, actives largely listed as inhibitors; hit rate 0.065% among 280,000;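 further: plate controls were bound peptide for no effect and peptide without receptor for full effect; nearly all actives have a fitted effect of over 50% in size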
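Fluorescence polarization of 20 nM Texas Red SRC2 peptide with 0.6 uM human TRb ligand-binding domain, in Tris buffer with 1uM T3 and 5% DMSO. Incubated 5 hr ambient; normalized to unbound and bound controls.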
APEX1 inh: blocks human APE1 abasic DNA cleavage; P27695; recombinant APE1, TAMRA/BHQ-2 abasic DNA cleavage fluorescence; Potency, µM (highest dose often 65.8 µM), for inactives: top-dose activity change, negative = inhibition, most hits filed as inhibitors; hit rate 0.35% among 350,000; AID 2517;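 further: plate controls were vehicle for no effect and reference inhibitor for full effect; nearly all actives have a fitted effect of over 55% in size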
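Substrate: short duplex with […] THF abasic site, 5'-TAMRA and 3'-BHQ-2, 50 nM final. APE1 at 0.75 nM, preincubated 15 min RT with compound. Fluorescence increase from first to third read measured activity.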
RECQ1 helicase: blocks DNA unwinding by human RECQ1. RECQ1 DNA unwinding, red fluorescence kinetic read. Potency, µM (highest dose often 57.3 µM), without a hit: at the top dose activity, negative = inhibition, most hits filed as inhibitors. hit rate 0.54% among 240,000. AID 2549. P46063;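 further: plate controls were vehicle for no effect and no enzyme for full effect; nearly all actives have a fitted effect of over 30% in size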
Target sequence (P46063 whole entry, looked up): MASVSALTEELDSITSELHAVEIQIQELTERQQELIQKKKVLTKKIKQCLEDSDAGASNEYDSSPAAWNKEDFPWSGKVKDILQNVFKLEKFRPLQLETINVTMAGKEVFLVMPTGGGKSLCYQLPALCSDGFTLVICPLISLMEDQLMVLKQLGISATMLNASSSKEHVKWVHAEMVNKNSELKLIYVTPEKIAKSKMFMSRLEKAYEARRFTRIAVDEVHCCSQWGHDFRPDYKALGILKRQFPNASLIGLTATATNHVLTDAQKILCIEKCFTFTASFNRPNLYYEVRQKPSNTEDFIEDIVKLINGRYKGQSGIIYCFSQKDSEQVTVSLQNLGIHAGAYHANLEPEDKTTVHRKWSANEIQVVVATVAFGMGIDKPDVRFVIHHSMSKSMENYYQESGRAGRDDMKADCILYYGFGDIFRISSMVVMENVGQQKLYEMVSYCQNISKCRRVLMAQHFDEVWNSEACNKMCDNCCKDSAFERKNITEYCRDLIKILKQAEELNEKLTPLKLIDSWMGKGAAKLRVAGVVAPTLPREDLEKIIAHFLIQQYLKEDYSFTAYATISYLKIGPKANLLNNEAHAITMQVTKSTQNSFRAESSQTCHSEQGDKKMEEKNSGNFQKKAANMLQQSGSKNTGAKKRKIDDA
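50 nM RECQ1T1 preincubated 15 min with compound in Tris pH 8.0 buffer with MgCl2, DTT, Tween-20 and 2.5 ug/ml poly(dI-dC); started with 200 nM TAMRA/BHQ-2 forked duplex and 2 mM ATP. Unwinding read as fluorescence (525/598 nm), two reads 2 h apart.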
GoLoco inh red: RGS12 GoLoco-Gai1 interaction inhibition; hit rate 0.44% among 230,000; Potency, µM (series often up to 61.6 µM), for inactives: top-dose activity, negative = inhibition, usual class: inhibitors; AID 880; P63096; Gai1:RGS12 GoLoco peptide FP, rhodamine, 10 min; active means well fitted inhibition curve with a large enough effect, not every such curve was filed as active; inactive means no such curve, though single readings can be large or run the other way; further: nearly all actives have a fitted effect of over 30% in size
An asterisk follows results filed as active; i = inactive; u = inconclusive; x = no result shown; ! = not confirmed by another sample; [ ] = dose if it differs, or a comment. Unless noted, the call rests on the fitted dose curve; in most records, active means well fitted curve in the direction sought with a large enough effect; inconclusive means small, poorly fitted or top-dose-only effect, or another doubt; inactive means no such curve, though single readings can be large; an effect the other way counts as inactive or inconclusive. Unless noted, on the % scale 0 is the no-effect control and ±100 the full control effect; potency means the concentration at half of the fitted maximal effect.

SMILES | TexasRed fluor | BLM helicase inh | TRb SRC2 PPI | APEX1 inh | RECQ1 helicase | GoLoco inh red
FC(F)(F)c1cc(Oc2ccc(Cl)cc2)nc(-c2ccccn2)n1 | 2% | -4% | -4% | -4% | -5% | 2%
CCc1cccc(C)c1N(C(=O)CS(=O)(=O)O)[C@@H](C)COC | -3%[201 µM] | x | 8%[201 µM] | x | x | x
C=C(C)C(=O)Nc1cccc(C2=NOC3(C2)C[C@@H](C(N)=O)N(C(=O)/C(C)=C/C)C3)c1 (stereo partly specified) | -1% | -1% | 5% | -10% | 18µM* | 6%
Cc1ccc2c(c1C)NC(C(=O)O)C1CC=CC21 (stereo unspecified) | -21% | 18µM* | -17% | u | 5µM* | 64%
COC(=O)C1=C(C)[C@@H](O)[C@@H](C)[C@H](c2c(OC)c(OC)c(C)c(OC)c2OC)O1 | -6%[11.2 µM] | -9%[12.4 µM] | 0%[11.2 µM] | -4%[12.4 µM] | i[11.5 µM] | x
O=C(O)c1cc(-c2ccc(/C=c3\sc4nc5ccc(Br)cc5n4c3=O)o2)ccc1Cl | x | -27% | x | 2.7µM* | x | x
C[N+]1=C(/C=C/Nc2ccccc2Cl)C(C)(C)c2ccccc21 | 45µM*[fluorescent] | -1% | u | u | u | 230%
CC(C)n1c(=S)[nH]c2c1c(=O)[nH]c(=O)n2C | 0% | 3% | 1% | 0% | -7% | 10µM*
Cc1cccc(C)c1-n1c(SCC(=O)NCCCCCC(=O)O)nnc1-c1cccc([S+](=O)([O-])N2CCCC2)c1 | x | x | x | 37% | x | x
COc1ccc(NC(=O)NCc2cccn2Cc2ccc(F)cc2)cc1OC | 0% | -3% | 1% | x | x | x
C[N+]1(CC2COC3(CCCCC3)O2)CCCCC1 (stereo unspecified) | -4% | -1% | -3% | 13% | -5% | 8.9µM*
C[Si](C)(Cl)[Si](C)(C)Cl | -1%[201 µM] | x | 0%[201 µM] | x | x | x
CCCCCCCCOc1ccc(C2OC34CCCCC3C(C#N)(C#N)C2(C#N)C(=N)O4)cc1 (stereo unspecified) | 5% | -11% | -19% | -2% | -5% | 28µM*
Cc1cc2cc(CNS(=O)(=O)c3ccc4ccccc4c3)ccc2n1C | 45µM*[fluorescent] | -12% | 45µM* | -8% | u | -62%
CCCCN(C)C(=O)c1ccc2c(c1)N(Cc1ccc(F)cc1)C(=O)c1ccccc1S2(=O)=O | 0.0011µM*[quencher] | -1% | -12% | x | x | x
CN(C)c1ccc(/C=C2/SC(=O)N(CCN=C3NS(=O)(=O)c4ccccc43)C2=O)cc1 | -8% | -9% | -5% | 3% | 5% | x
CC(/C=N/n1c(-c2ccc(Cl)cc2)n[nH]c1=S)=C\c1ccco1 | 1% | -15% | 1% | 12% | -2% | x
c1ccc2c(c1)SCc1c-2[nH]c2ccccc12 | -3% | -9% | 5% | -1% | -12% | x
COc1ccccc1NC(=O)C(=N\O)/C(C)=N/O | -2% | -3% | -5% | 22µM* | -6% | 10%
CCCCC1(C)OC(=O)C(=Cc2ccc(N(CC)CC)cc2)C(=O)O1 (stereo unspecified) | 0% | -5% | 4% | -1% | -12% | 206%
COc1ccc(Cl)cc1NC(=O)NCCN1CCCCC1 | -2% | -9% | 3% | -1% | i | 3%
Cc1oc2c(c(C)cc3oc(=O)c(CC(=O)NCCc4ccccc4F)c(C)c32)c1C | -1% | -6% | -6% | x | x | x
COC(=O)CN1C(=O)CSc2ccc(S(=O)(=O)Nc3ccc(F)c(Cl)c3)cc21 | -1% | -2% | 4% | x | x | x
N#C/C(=C\c1ccccc1)c1nc(-c2cc3c(ccc4ccccc43)oc2=O)cs1 | 0.28µM*[quencher] | -6% | -29%[53 µM] | x | x | x
COc1cc([C@@H]2c3cc4c(cc3C(O[C@@H]3O[C@@H]5COC(c6cccs6)O[C@H]5[C@H](O)[C@H]3O)C3COC(=O)[C@@H]32)OCO4)cc(OC)c1O (stereo partly specified) | x | x | x | -1% | x | x
SMILES | TexasRed fluor | BLM helicase inh | TRb SRC2 PPI | APEX1 inh | RECQ1 helicase | GoLoco inh red
CS(=O)(=O)CCC(C(=O)Nc1cccc(C(F)(F)F)c1)N1Cc2ccccc2C1=O (stereo unspecified) | 25µM*[quencher] | -2% | -12% | x | x | x
O=C(O)COc1ccc2c(c1)O/C(=C\c1ccco1)C2=O | x | -9% | x | 13µM* | x | x
O=C1COc2ccc(-c3cc(-c4ccc(Cl)cc4)c4c(n3)-c3ccccc3OC4)cc2N1 | 10µM*[quencher] | -3% | -7% | x | x | x
CCOC(=O)c1c(NC(=O)COc2ccc(CC)cc2)sc2c1CCCC2 | -7% | -1% | -2% | x | x | x
CC1=C(c2ccc(F)cc2)S(=O)(=O)NC1=NCc1ccccc1Cl | -1% | -1% | -1% | x | x | x
O=C(c1cc2ccccc2o1)N1CCN=C1SCc1cccnc1 | 0% | 0% | 1% | 0% | 4% | 18%
COc1ccc(Cl)cc1NC(=O)NN1CCN(C)CC1 | x | -18% | x | 13µM* | x | x
N#Cc1c(-c2ccc([N+](=O)[O-])cc2)no[n+]1[O-] | x | x | x | 7% | x | x
CC1=C(C(=O)OC(C)C)C(c2ccc(Cl)cc2)n2c(s/c(=C\c3ccc(OCC(=O)O)cc3)c2=O)=N1 (stereo unspecified) | x | -22% | x | 6.7µM* | x | x
CN(C)c1ccc(-c2cc(NCc3cccnc3)ncn2)cc1 | -6% | 1% | 1% | 9% | -17% | 1%
O=C1c2ccccc2C(=O)C1(O)O | 3% | x | -26% | u | 32µM* | 6%
CCc1ccccc1NC(=O)Cn1nnc(C(=O)NCc2ccco2)c1N | -2% | -1% | -9% | x | x | x
Oc1c(Br)cc(Br)cc1/C=N/n1c(-c2ccccc2)n[nH]c1=S | x | -6% | x | -4% | x | x
C[n+]1ccccc1C1CCCC/C1=N\NC(N)=S (stereo unspecified) | -4% | 0% | -7% | -5% | i | 10µM*
CC(C)(C)n1ncc2c(=O)n(Cc3cc(Cl)ccc3Cl)cnc21 | x | x | x | -3% | x | x
FC(F)(F)c1ccc(Cl)c(Cl)c1 | 3%[201 µM] | x | 5%[201 µM] | x | x | x
CCC(Oc1ccccc1-c1nnc(-c2ccccc2)o1)C(=O)Nc1ccc(C(C)=O)cc1 (stereo unspecified) | 0% | -1% | -2% | x | x | x
CCN(CC)CCOC(c1ccccc1)c1ccc(C)cc1 (stereo unspecified) | 0% | -3% | -4% | 1% | 2% | 7%
O=C1CCNc2c(Cl)cc(Cl)cc21 | -5% | 0% | 1% | -1% | -9% | 8%
COc1cccc(/C=N\NC(=O)c2ccc(Cn3cc(Br)c([N+](=O)[O-])n3)o2)c1O | 2% | 32µM* | 11% | 4% | 6% | 14%
CC1=NC(=O)C(N=Nc2cccc(O)c2)N1c1ccccc1 (stereo unspecified) | -7% | -5% | -1% | 0% | -2% | 16µM*
